Several values for one entry are separate records, joined by “and”; a condition that tells them apart may be missing. Identical values can stand only once. Values without a mark were called inactive. Results filed as inconclusive are left out. Activity calls are given as the source filed them. Unless noted, calls follow the shape of the dose curve; as a rule, active = well fitted curve in the direction sought with a large enough effect in the repeat runs; inconclusive = weak or mixed curves; inactive = no such curve, though single readings can be large; an effect the other way counts as inactive or inconclusive.

Experiment [1] can be described thus: qHTS assay to identify small molecule antagonists of the estrogen related receptor (ERR) signaling pathway from Tox21 library - cell viability counter screen (AID 1224834). Also: nearly all actives have a fitted effect of over 30% in size. Also: potency is read from the fitted curve at half-maximal effect. The gist of the method: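 ERR reporter cells were plated 6 h before compound addition, then exposed to test compounds in DMSO for 17.5 h at 37 C. Viability was read as CellTiter-Fluor fluorescence after a 30-minute incubation at 37 C.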
(In general: qHTS replaces the single test concentration by a dilution series.)

The nature of experiment [2]: qHTS assay to identify small molecule agonists of the constitutive androstane receptor (CAR) signaling pathway - cell viability counter screen (AID 1224836). Also: nearly all actives have a fitted effect of over 45% in size. Also: potency is read from the fitted curve at half-maximal effect. The gist of the method: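 Counter screen multiplexed with the CAR reporter readout: HepG2 cells co-transfected with hCAR and the CYP2B6-2.2kb construct receive a 15-concentration compound series and 0.75 uM PK11195 (final), then CellTiter-Fluor fluorescence is read after 23 h.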

Experiment [3] can be described thus: qHTS assay to identify small molecule antagonists of the constitutive androstane receptor (CAR) signaling pathway - cell viability counter screen (AID 1224837). Also: nearly all actives have a fitted effect of over 45% in size. Also: potency is read from the fitted curve at half-maximal effect. The gist of the method:
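HepG2 cells stably expressing hCAR and a CYP2B6-2.2kb reporter were plated and pre-incubated 4 hr at 37 C/5% CO2, then given compounds at 15 concentrations plus 50 nM CITCO (final). After 23 hr, viability was read by CellTiter-Fluor fluorescence.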

Experiment [4] concerns the target Nuclear receptor subfamily 1 group I member 3 (Homo sapiens) (UniProt Q14994). The experiment in a line: qHTS assay to identify small molecule agonists of the constitutive androstane receptor (CAR) signaling pathway (AID 1224839). Also: nearly all actives have a fitted effect of over 15% in size. Summed up:
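A 15-concentration quantitative screen uses HepG2 cells co-transfected stably with human CAR and CYP2B6-2.2kb reporter. Treatment lasts 24 h with 0.75 uM PK11195 final present; ONE-Glo luminescence is the signal.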

A short description of experiment [5]: qHTS assay to identify small molecule agonists of the estrogen related receptor signaling pathway with the pleiotropic PPARgamma coactivator (PGC) from Tox21 10K library (AID 1224842). Also: nearly all actives have a fitted effect of over 15% in size. The gist of the method:
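PGC/ERR reporter cells (NTP line) were seeded 2,000 per well, rested 6 h at 37 C/5% CO2, then pin-dosed with compounds in DMSO for 18 h at 37 C; luciferase read by One-Glo luminescence after 30 min at room temperature.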

Experiment [6] has as its target Thyrotropin receptor (Homo sapiens) (UniProt P16473). The experiment in a line: qHTS assay to identify small molecule agonists of the thyroid stimulating hormone receptor (TSHR) signaling pathway (AID 1224843; calls by dose curve; also: nearly all actives have a fitted effect of over 45% in size). Summed up:
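Cell line HEK293 with TSHR; density 800/well. Exposure 30 min RT. Readout HTRF cAMP (cAMP-d2/anti-cAMP-cryptate), 1 h RT before reading.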

Experiment [7] is described as follows: qHTS assay to identify small molecule agonists of the hypoxia (HIF-1) signaling pathway - cell viability counter screen (AID 1224844; calls by dose curve; also: nearly all actives have a fitted effect of over 50% in size; also: potency is read from the fitted curve at half-maximal effect). The gist of the method:
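HRE-bla ME-180 cells in medium with 0.5% dialyzed FBS were preincubated 5 hrs at 37C, exposed to compounds for 17 hrs, then viability was read as CellTiter-Glo luminescence after 30 min at room temperature, in the reporter wells.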

Experiment [8] can be described thus: qHTS assay to identify small molecule agonists of H2AX - cell viability counter screen (AID 1224847; calls by dose curve; also: nearly all actives have a fitted effect of over 30% in size; also: potency is read from the fitted curve at half-maximal effect). The gist of the method: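 We seed wild-type CHO-K1 cells overnight, treat them for 3 hr at 37C with compounds in 15-concentration series, and quantify remaining viability by CellTiter-Glo luminescence.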
A short description of experiment [9]: qHTS assay to identify small molecule antagonists of the estrogen related receptor (ERR) signaling pathway from Tox21 library (AID 1224848). Also: nearly all actives have a fitted effect of over 50% in size. Also: potency is read from the fitted curve at half-maximal effect. Summed up:
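Screening used an ERR reporter line supplied by NTP, exposed for 18 h at 37 C to library compounds delivered in DMSO. Signal was luciferase luminescence developed with ONE-Glo at room temperature for 30 min.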

A short description of experiment [10]: qHTS assay to identify small molecule agonists of the estrogen related receptor (ERR) signaling pathway from Tox21 library (AID 1224849; calls by dose curve; also: nearly all actives have a fitted effect of over 15% in size). Particulars: ERR reporter cell line, ONE-Glo luciferase, 18 h. The gist of the method: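 ERR reporter cell line (NTP) seeded, rested 6 h at 37 C/5% CO2, then pinned with Tox21 compounds in DMSO. After 18 h at 37 C, ONE-Glo luciferase luminescence was read following 30 min at room temperature.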

Experiment [11] in a line: qHTS RealTime-Glo MT Cell Viability Assay in HepG2 cells - 24 hour (AID 1224867). Also: nearly all actives have a fitted effect of over 50% in size. Also: potency is read from the fitted curve at half-maximal effect. Summed up: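 Luminescence read-out: viable HepG2 cells reduce a prosubstrate to a NanoLuc substrate, giving a signal proportional to live cell number. Reads taken at 0, 8, 16, 24, 32 and 40 h of compound exposure at 37 C.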
Experiment [12] can be described thus: qHTS RealTime-Glo MT Cell Viability Assay in HEK293 cells - 32 hour (AID 1224868). Also: nearly all actives have a fitted effect of over 50% in size. Also: potency is read from the fitted curve at half-maximal effect. The gist of the method:
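Nonlytic real-time viability readout: viable cells convert prosubstrate to NanoLuc substrate, giving luminescence proportional to live cell number. HEK293, 600 cells/well, compound added after 5 h, continuous culture at 37 C.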

Experiment [13] is described as follows: A CellTox Green Cytotoxicity Assay to monitor cytotoxicity in HEK293 cells - 0 hour (AID 1224869). Also: nearly all actives have a fitted effect of over 50% in size. The gist of the method:
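HEK293 cells premixed with CellTox Green dye were seeded at 600 cells/well and left 5 h at 37 C/5% CO2 before pin transfer of 23 nL compound in DMSO. Fluorescence from dye bound to dead-cell DNA was read during 40 h treatment.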

In experiment [14] the target is Luciferin 4-monooxygenase (Photinus pyralis) (UniProt P08659). The experiment in a line: qHTS assay to identify small molecule inhibitors of firefly luciferase (AID 1224835). Also: nearly all actives have a fitted effect of over 25% in size. The gist of the method:
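Quantitative HTS format; KM concentrations of both substrates. Purified P. pyralis FLuc activity quantified from luminescence images.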

Experiment [15] deals with Nuclear receptor subfamily 1 group I member 3 (Homo sapiens) (UniProt Q14994). The experiment in a line: qHTS assay to identify small molecule antagonists of the constitutive androstane receptor (CAR) signaling pathway (AID 1224838). Also: nearly all actives have a fitted effect of over 40% in size. The gist of the method:
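HepG2 cells stably co-transfected with hCAR and a CYP2B6-2.2kb luciferase reporter were seeded 4 h before compound addition at 15 concentrations. Cells were stimulated with 50 nM CITCO (final) for 24 h at 37 C; luciferase luminescence was then read.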

The nature of experiment [16]: qHTS assay to identify small molecule antagonists of the estrogen related receptor signaling pathway with the pleiotropic PPARgamma coactivator (PGC) from Tox21 10K library (AID 1224841; call rule not given here). Summed up:
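PGC/ERR reporter cells were seeded at 2,000 cells/well and held 6 hours at 37 C/5% CO2 before pin-tool addition of compounds in DMSO. After 18 hours at 37 C, One-Glo was added and luminescence read after 30 minutes at room temperature.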

The nature of experiment [17]: qHTS assay to identify small molecule agonists of H2AX (AID 1224845; active = well fitted activation curve with a large enough effect in the signal ratio in the repeat runs, not every such curve was filed as active; the % refers to the signal ratio). The gist of the method:
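Wild-type CHO-K1 cells plated overnight, then exposed 3 hr at 37C to compounds at 15 concentrations (0.76% DMSO). Lysed, then HTRF anti-pH2AX(S139)-cryptate/anti-H2AX-d2 detection after 24 hr at room temperature; emissions 665 and 620 nm.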

Experiment [18] can be described thus: qHTS RealTime-Glo MT Cell Viability Assay in HepG2 cells - 40 hour (AID 1224870). Also: nearly all actives have a fitted effect of over 50% in size. The gist of the method: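 HepG2 cells mixed with RealTime-Glo MT reagents (NanoLuc plus cell-permeant prosubstrate) were seeded at 600 cells/well, incubated 5 h at 37 C/5% CO2, then pinned with compounds in DMSO; nonlytic luminescence tracked viability during 40 h treatment.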

The nature of experiment [19]: qHTS assay to identify small molecule antagonists of the estrogen related receptor signaling pathway with the pleiotropic PPARgamma coactivator (PGC) from Tox21 10K library - cell viability counter screen (AID 1224840; active = well fitted cell-killing curve with a large enough effect in the repeat runs, not every such curve was filed as active; also: nearly all actives have a fitted effect of over 40% in size). The gist of the method:
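PGC/ERR cells were seeded at 2,000 cells/well and left 6 hours at 37 C/5% CO2 before pin-tool addition of compounds in DMSO. After 17.5 hours at 37 C, CellTiter-Fluor was added and fluorescence read 30 minutes later.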

Experiment [20] can be described thus: qHTS assay to identify small molecule agonists of the hypoxia (HIF-1) signaling pathway (AID 1224846; active = well fitted activation curve with a large enough effect in the signal ratio in the repeat runs, not every such curve was filed as active; the % refers to the signal ratio). The gist of the method: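 HRE-bla ME-180 cells (beta-lactamase reporter under hypoxia response element) were plated at 2,000 cells/well in medium with 0.5% dialyzed FBS, rested 5 hrs, then given compounds in DMSO for 17 hrs at 37C, 5% CO2. Reporter induction was read with CCF4-AM FRET substrate.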

[21] abbreviates: at 92.4 µM (top of the series) unless noted.
% is scaled to controls: 0 for no effect and ±100 for the full control effect.

Luciferin 4-monooxygenase (Photinus pyralis), sequence (P08659 whole entry, looked up): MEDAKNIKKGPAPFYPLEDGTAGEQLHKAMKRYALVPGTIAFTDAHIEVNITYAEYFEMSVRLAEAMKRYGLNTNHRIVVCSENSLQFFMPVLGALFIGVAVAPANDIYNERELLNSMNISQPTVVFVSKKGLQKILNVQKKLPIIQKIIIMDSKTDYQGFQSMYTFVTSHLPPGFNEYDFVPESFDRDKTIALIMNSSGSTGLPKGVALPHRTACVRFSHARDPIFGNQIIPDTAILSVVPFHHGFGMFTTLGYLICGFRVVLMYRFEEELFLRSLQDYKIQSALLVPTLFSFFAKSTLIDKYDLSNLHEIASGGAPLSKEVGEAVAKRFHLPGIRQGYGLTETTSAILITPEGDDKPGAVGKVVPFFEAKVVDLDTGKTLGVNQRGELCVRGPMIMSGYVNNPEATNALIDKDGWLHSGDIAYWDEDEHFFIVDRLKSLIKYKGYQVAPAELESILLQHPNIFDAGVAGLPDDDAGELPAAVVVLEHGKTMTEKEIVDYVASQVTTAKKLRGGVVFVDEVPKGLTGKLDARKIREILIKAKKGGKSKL
Thyrotropin receptor (Homo sapiens), sequence (P16473 whole entry, looked up): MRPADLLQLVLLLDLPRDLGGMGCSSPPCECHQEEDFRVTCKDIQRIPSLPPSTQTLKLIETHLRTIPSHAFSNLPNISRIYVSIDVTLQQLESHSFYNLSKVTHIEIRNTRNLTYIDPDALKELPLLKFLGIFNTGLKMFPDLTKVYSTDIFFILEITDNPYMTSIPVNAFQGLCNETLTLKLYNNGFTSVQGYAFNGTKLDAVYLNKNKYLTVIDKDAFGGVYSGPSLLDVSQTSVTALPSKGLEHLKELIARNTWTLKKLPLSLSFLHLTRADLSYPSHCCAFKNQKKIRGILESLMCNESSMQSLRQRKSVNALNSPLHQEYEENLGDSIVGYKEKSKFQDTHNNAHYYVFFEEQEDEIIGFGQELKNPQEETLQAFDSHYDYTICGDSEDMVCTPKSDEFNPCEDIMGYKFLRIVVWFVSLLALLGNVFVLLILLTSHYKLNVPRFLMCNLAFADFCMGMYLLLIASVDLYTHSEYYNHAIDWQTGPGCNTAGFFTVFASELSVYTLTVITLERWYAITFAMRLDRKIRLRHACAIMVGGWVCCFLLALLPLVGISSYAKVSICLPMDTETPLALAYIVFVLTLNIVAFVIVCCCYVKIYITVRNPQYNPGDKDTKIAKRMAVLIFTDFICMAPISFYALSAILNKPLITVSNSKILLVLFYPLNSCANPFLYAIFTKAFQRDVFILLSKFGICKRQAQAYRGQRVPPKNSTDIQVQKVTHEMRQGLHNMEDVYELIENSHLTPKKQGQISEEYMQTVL
Nuclear receptor subfamily 1 group I member 3 (Homo sapiens), sequence (Q14994 whole entry, looked up): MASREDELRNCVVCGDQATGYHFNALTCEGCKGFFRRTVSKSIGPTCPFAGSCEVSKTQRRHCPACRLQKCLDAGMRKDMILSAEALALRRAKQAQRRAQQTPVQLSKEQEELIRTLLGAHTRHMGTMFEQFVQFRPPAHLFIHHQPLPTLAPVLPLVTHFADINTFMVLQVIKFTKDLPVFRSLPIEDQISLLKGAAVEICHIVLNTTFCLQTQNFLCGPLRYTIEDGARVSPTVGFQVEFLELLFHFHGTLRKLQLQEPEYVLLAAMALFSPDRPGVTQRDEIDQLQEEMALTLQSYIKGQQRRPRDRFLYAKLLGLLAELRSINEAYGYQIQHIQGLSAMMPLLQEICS

For `CN(C)CCCN1c2ccccc2CCc2ccc(Cl)cc21`, the Potency in experiment [1] is 54.5 µM (active) and 23.7 µM (active); in experiment [2] it was 48.6 µM (active) and 29.8 µM (active); in [3] it was 48.6 µM (active); in experiment [7], 49 µM (active); in [8] it was 113 µM (active); in experiment [9], 68.6 µM (active). The Potency is 49 µM (active) and 23.9 µM (active) in [11]; 34.7 µM (active) and 21.3 µM (active) in [12]. Besides, the Potency result in [4], in [6] and in experiment [13] was “inactive” each time. For the same compound, in experiment [5], the compound was called inactive. In addition, the activity change, positive = activation in [10] (at 42.5 µM (top of the series)) is -18.5%; in experiment [10] (at 92.4 µM (top of the series)), -78.1%.
As for `O=C1CCCC(=O)C1`, the Potency entry in [1], in experiment [14], in [2], in experiment [15], in experiment [4] and in experiment [16] was “inactive” in each case. Also, the Potency entry in experiment [7], in experiment [8], in [9], in experiment [11], in experiment [12] and in experiment [13] was “inactive” in each case. In addition, the Potency entry in experiment [18] was “inactive”. The result in experiment [5] and in [17] was inactive. The activity change, positive = activation in [10] (setting [21]) was -12.9%.
`Cc1ccc(C#N)cc1`: the Potency entry in experiment [1], in experiment [14], in experiment [2], in experiment [15], in [19] and in experiment [16] was “inactive” in each case. Also, the Potency entry in experiment [6], in experiment [7], in experiment [8], in experiment [9], in [11] and in [12] was “inactive” throughout. In addition, the Potency entry in experiment [13] and in [18] was “inactive” throughout. The call in experiment [5], in [17] and in experiment [20] was inactive. The activity change, positive = activation in experiment [10] (setting [21]) is 1.46%.
With `CC(C)CCCC(C)N` (configuration not stated), the Potency result in experiment [1], in [14], in [2], in [15], in [4] and in [19] was “inactive” in each case. In addition, the Potency entry in experiment [16], in experiment [7], in [8], in [9], in experiment [11] and in experiment [12] was “inactive” in each case. The Potency result in experiment [13] and in experiment [18] was “inactive” each time. For the same compound, the compound was classed as inactive in experiment [5], in [17] and in experiment [20].
For `COc1ccc2c(c1)c(CC(=O)OCC(=O)O)c(C)n2C(=O)c1ccc(Cl)cc1`, the Potency entry in experiment [1], in experiment [14], in experiment [2], in [15], in experiment [19] and in experiment [16] was “inactive” throughout. In addition, the Potency entry in experiment [7], in experiment [8], in experiment [9], in [11], in experiment [12] and in experiment [13] was “inactive” each time. Also, the Potency entry in [18] was “inactive”. For the same compound, the result in experiment [5], in experiment [17] and in experiment [20] was inactive. Also, the activity change, positive = activation in [10] (setting [21]) is 3.06% [at 42.5 µM].
As for `CCOC(=O)CC(C)=O`, the Potency entry in [1], in experiment [2], in experiment [3], in [6], in [7] and in experiment [8] was “inactive” each time. The Potency result in [11], in [12], in experiment [13] and in experiment [18] was “inactive” each time. The outcome in experiment [17] and in [20] was inactive.
Turning to `Brc1c(NC2=NCCN2)ccc2nccnc12`, the Potency result in experiment [1], in [2], in [3], in [15], in experiment [4] and in experiment [19] was “inactive” each time. Besides, the Potency result in experiment [16], in [6], in experiment [7], in experiment [8], in [9] and in experiment [11] was “inactive” each time. The Potency entry in experiment [12], in experiment [13] and in experiment [18] was “inactive” each time. For the same compound, the result in experiment [5] and in [17] was inactive. In experiment [10] (setting [21]), the activity change, positive = activation is 3.51% [at 42.5 µM].

(Values after PubChem BioAssay (Tox21).)
